According to PubChem BioAssay (EPA / NIEHS):
“And” between values parts separate entries of the source, which are not always exact repeats. Identical values can stand only once. Results filed as inconclusive are left out. Some compounds were tested as several samples or in several runs, with calls that do not always agree. The source made the active and inactive calls. How the source made its calls: active means hit-call score of the fitted dose curve at least 0.9, where 1 is the maximum; inconclusive means response in the unintended direction; inactive means score below 0.9.

Experiment: TOX21_p53_BLA_p2_viability: Viability Assessment in the Tox21 HCT-116 p53 Agonism Beta-lactamase Assay, Phase 2 (AID 2283591);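 further: compound exposure lasted 16 h at 37 °C; actives lower the ATP signal meaning cytotoxicity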
From the text: TOX21_p53_BLA_p2 is a cell-based, single-readout assay that uses HCT116, a human intestinal cell line, […] in a 1536-well plate.TOX21_p53_BLA_p2_viability is an assay readout measuring cellular ATP content and detected with CellTiter-Glo Luciferase-coupled ATP quantitation.TOX21_p53_BLA_p2_viability used a type of viability reporter where loss-of-signal activity can be used to understand changes in the cell viability. Furthermore, this assay endpoint can be referred to as a secondary readout, because this assay has produced multiple assay endpoints where this one serves a viability function. To generalize the intended target to other relatable targets, this assay endpoint is annotated to the cell cycle intended target family, where the subfamily is cytotoxicity.
Thawing Method: Place 14 mL of pre-warmed thaw medium into a 15 mL of conical tub. Remove the vial of cells to be thawed from liquid nitrogen and thaw rapidly by placing at 37C in a water bath with gentle agitation for 1-2 minutes. Decontaminate the vial by wiping with 70% ethanol before opening in a biological safety cabinet. Transfer the vial contents drop-wise into 14 mL of thaw medium in a sterile 15-mL conical tub. Centrifuge cells at 900 rpm for 4 minutes and resuspend in thaw medium. Transfer contents to the T75 tissue culture flask containing Thaw Medium and place flask in a humidified 37C/5% CO2 incubator. Switch to growth medium at first passage.Propagation Method: Aspirate medium, rinse once in DPBS, add 0.25% Trypsin/EDTA and swirl to coat the cell evenly. Add an equal volume of Growth Medium to inactivate Trypsin after 2-3 minutes incubation at 37C. Centrifuge cells at 900 rpm for 4 minutes and resuspend in growth medium. Cell should be passage or fed at least twice a week.Assay Protocol: Harvest cells from culture in growth medium and resuspend in assay medium. 2.2 Dispense 4000 cells/5 uL/well into 1536-well black/clear bottom plates using a Multidrop dispenser. After the cells were incubated at 37C for 5 hours, 23 nL of compounds dissolved in DMSO were transferred to the assay plate by a PinTool resulting in a 217-fold dilution. Incubate the plates for 16 hours at 37C, 5% CO2. Add 1 uL of 6X LiveBLAzer FRET B/G (CCF4-AM) Substrate Mixture to each well using a BioRAPTR dispenser and incubate the plates at room temperature for 2 hours. Measure fluorescence intensity at 460 and 530 nm emission and 405 nm excitation by an Envision detector. Data is expressed as the ratio of 460nm/530nm emissions. Add 4 uL of Cell-titer Glo to each well using BioRAPTR and incubate the plates at room temperature for […]. For cell viability readout that measures cytotoxicity, 4 ul/well of CellTiter-Glo reagent was added into the assay plates using a Flying Reagent Dispenser. After 30 min incubation at room temperature, the luminescence intensity in the plates was measured using a ViewLux plate reader.

SMILES | outcome | AC50
Cc1cc(Cl)ccc1O | inactive | 
O=[N+]([O-])c1cc([As](=O)(O)O)ccc1O | inactive | 
O=C(CCl)Nc1ccccc1 | inactive | 
c1csc(-c2ccc(-c3cccs3)s2)c1 | inactive | 
O=C1c2ccccc2C(=O)C1C(=O)C(c1ccccc1)c1ccc(Cl)cc1 (stereo not given) |  | 29.4 µM (active)
COc1ccc(N)cc1 | inactive | 
CCOc1cc(C=O)ccc1O | inactive | 
C=C(C)C(=O)OCC(CC)CCCC (stereo not given) | inactive | 
Cc1ccccc1OP(=O)(Oc1ccccc1C)Oc1ccccc1C | inactive | 
OCC(c1ccc(Cl)cc1)c1ccc(Cl)cc1 |  | 69.5 µM (active)
[F][Sn]([c]1ccccc1)([c]1ccccc1)[c]1ccccc1 |  | 1.6 µM (active)
ClCCCCl | inactive | 
CCCCCCCCCCCCCl | inactive | 
BrCCCCBr | inactive | 
BrCc1ccc(Br)cc1 | inactive | 
CC(C)(C#N)N=NC(C)(C)C#N | inactive | 
N#CCCC(Br)(C#N)CBr (stereo not given) | inactive | 
O=[N+]([O-])c1cccc2ccccc12 | inactive | 
CCN(CCO)CCO | inactive | 
O=C(CCl)NCO | inactive | 

SMILES | outcome | AC50
CCCCCCCCCCCCCCC(Br)C(=O)O (stereo not given) | inactive | 
CCOP(=S)(OCC)OP(=S)(OCC)OCC | inactive | 
CCCCCCCCCCCCN(C)C | inactive | 
O=C(O)COc1ccc(Cl)cc1 | inactive | 
CCN(CC)C(=O)C(Cl)=C(C)OP(=O)(OC)OC | inactive | 
CC1(C)[C@H](/C=C2\CCSC2=O)[C@@H]1C(=O)OCc1coc(Cc2ccccc2)c1 | inactive | 
CCN(N=O)C(N)=O | inactive | 
O=C(NC(=O)c1c(F)cccc1F)Nc1cc(Cl)c(OC(F)(F)C(F)C(F)(F)F)cc1Cl (stereo not given) | inactive | 
CCOc1ccc(N)cc1 | inactive | 
CC1(C)[C@H](C(=O)O[C@H](C#N)c2cccc(Oc3ccccc3)c2)[C@@H]1/C=C(\Cl)C(F)(F)F | inactive | 
CNC(=O)O/N=C/C(C)(C)S(C)(=O)=O | inactive | 
CCCCCCCCCCCCBr | inactive | 
C=CC(=O)NC(C)(C)CC(C)=O | inactive | 
CN(C)c1ccc(N=O)cc1 |  | 70.1 µM (active) and 70.5 µM (active)
CC(C=O)Cc1ccc2c(c1)OCO2 (stereo not given) | inactive | 
O=C(Nc1ccc(Br)cc1)c1cc(Br)cc(Br)c1O | inactive | 0.391 µM (active)
CCOC(=O)CCN(SN(C)C(=O)Oc1cccc2c1OC(C)(C)C2)C(C)C | inactive | 
CCOC(=O)C(SP(=S)(OC)OC)c1ccccc1 (stereo not given) | inactive | 
Clc1cc(C(Cl)(Cl)Cl)cnc1Cl | inactive | 
